# D1 antagonist – blocks dopamine activation of the human D1 receptor; HEK293 TREx D1 cells, calcium flux, dopamine EC80; active compounds read low; activity change, negative = inhibition, % at 10 µM; 360,000 compounds, 3.2% hits; P21728; in the data active = activity change below about -30%; also: % is scaled to controls: 0 for no effect and ±100 for the full control effect
# Target sequence (P21728 whole entry, looked up): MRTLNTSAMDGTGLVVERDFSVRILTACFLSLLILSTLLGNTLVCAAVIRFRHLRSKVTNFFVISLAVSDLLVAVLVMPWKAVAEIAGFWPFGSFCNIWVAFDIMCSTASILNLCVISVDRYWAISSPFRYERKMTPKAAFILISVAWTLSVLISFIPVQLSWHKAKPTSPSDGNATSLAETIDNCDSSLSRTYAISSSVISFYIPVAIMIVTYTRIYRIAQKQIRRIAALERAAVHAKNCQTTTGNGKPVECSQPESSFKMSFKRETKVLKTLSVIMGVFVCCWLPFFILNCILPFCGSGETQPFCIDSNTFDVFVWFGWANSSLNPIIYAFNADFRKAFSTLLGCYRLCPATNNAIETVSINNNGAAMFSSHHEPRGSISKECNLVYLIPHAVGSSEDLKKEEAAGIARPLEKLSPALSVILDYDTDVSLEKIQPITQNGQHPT
#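 Kinetic fluorescence of a calcium dye serves as the read-out. D1-expressing Hek293 Trex cells, induced overnight at 30 C, are exposed to compound for 180 s before an EC80 dopamine addition, then read 180 s further.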
# D3 ag – agonists of human D3 dopamine receptor; D3R DiscoveRx beta-arrestin cells, luminescence, 90 min; max activation, %; 410,000 compounds, 0.58% hits; P35462; in the data active = max activation above about 30%; also: 0% is about no effect
#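 Agonist mode: compounds and dopamine controls were applied to plated cells for 90 min at 37 degrees C after an overnight attachment at 1500 cells/well. Luminescent read-out followed 30 - 60 minutes at room temperature with DiscoveRx detection reagent.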
# D3 antag – antagonists of human D3 dopamine receptor; P35462; D3R cells, DiscoveRx beta-arrestin luminescence, antagonist mode; active compounds read low; max response, negative = inhibition, %; 360,000 compounds, 2.5% hits; AID 652054; in the data active = max response below about -50%; inconclusive = no clear call, values can overlap the other calls; also: % is scaled to controls: 0 for no effect and ±100 for the full control effect
#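 Cells plated overnight at 1500 cells/well, then exposed to library compounds with dopamine controls for 90 minutes at 37 degrees C. DiscoveRx reagent added for 30–60 minutes at room temperature; luminescence read, quantitative HTS format.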
# ERG Ets-DNA blk – inhibitors of human ERG Ets domain-DNA interaction | fluorescence polarization, His-ERG Ets domain / labelled DNA | Potency, µM (top dose mostly 76.9 µM), for the others: at the top dose FP activity, negative = inhibition, hits mostly inhibitors | 370,000 compounds, 0.028% hits; active = well fitted inhibition curve with a large enough effect in the polarisation, with a control signal flat; inconclusive = small, poorly fitted or top-dose-only effect, or effect the other way, or a change in a side signal; inactive = no such curve, though single readings can be large or run the other way; the % refers to the polarisation;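 also: polarization taken with two DNA probes labelled with fluorescein and Texas red; potency is read from the fitted curve at half-maximal effect; % of control where 0% means no effect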
#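 His-tagged ERG Ets domain (1 uM in the protein solution; 300mM KCl, 50mM Tris-HCl, 1mM EDTA, 1mM DTT, pH 7.5) received compound, then a probe mix of 5 nM fluorescein-DNA and 100nM Texas-615-DNA. Fluorescence polarization was read for both dyes.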
# D1 PAM – potentiators of human D1 dopamine receptor. 360,000 compounds, 0.036% hits. HEK293 TREx D1 cells, calcium flux, dopamine EC20 potentiation. P21728. AID 504651. potentiation, % at 10 µM; in the data active = potentiation above about 30%; also: 0% is about no effect
# D1 ag – activates the human D1 dopamine receptor | 360,000 compounds, 1% hits | AID 504660 | P21728 | HEK293 T-REx D1 cells, calcium flux, agonist mode | activation, % at 2 µM; in the data active = activation above about 30%; also: 0% is about no effect
#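 Tetracycline-induced HEK293 TREx D1 cells, force-coupled to calcium signalling, were dye-loaded with a no-wash calcium kit. Compound was pin-added after a 10 s baseline. Fluorescence was read kinetically at 1 cycle/s for 180 s, with calcium rises flagged as agonism.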
# Active calls of the source: *; ? = inconclusive; . = no result shown. Rows were chosen to be rich in hits. Some 6.1% of all compounds tested hit in one or more screens of this group.
SMILES,D1 antagonist,D3 ag,D3 antag,ERG Ets-DNA blk,D1 PAM,D1 ag
Cc1ccc(-c2noc(CCC(=O)NCCN3CCc4ccccc4C3)n2)cc1,-3,-15,-76*,-8%,4,6
C=C(CN(C)C)C(=O)c1cc(C)ccc1C,.,-18,-88*,2%,.,.
CC1(c2cccc(Br)c2)NC(=O)N(CC(=O)Nc2cccnc2Cl)C1=O (stereo unspecified),4,-5,1,-4%,0,6
O=C1Cc2ccccc2Sc2cc(OCCCN3CCCCC3)ccc21,-9,-6,-53*,.,-10,14
COC(=O)C1=C(C(=O)c2ccccc2)C(c2ccc(O)c(OC)c2)n2nnnc2N1 (stereo unspecified),.,-15,-19,-12%,0,-1
O=C(CSc1nnc(N2CCCC2)n1-c1cccc(Cl)c1)N1CCN(c2ccccn2)CC1,.,-5,-15,.,.,.
CCCN1C(=O)S/C(=C\c2ccc(N3CCOCC3)o2)C1=O,14,-20,-11,15%,10,34*
COc1ccc2c(c1)CC(C(=O)NCCN1CCN(c3ccccc3F)CC1)CO2 (stereo unspecified),-40*,2,.,4%,-5,1
COc1ccc(NC(=O)CN2CCN(c3ccccc3Cl)CC2)cc1,2,-12,-61*,-2%,-3,1
COc1ccccc1C(=O)COC(=O)COc1cccc2c1OC(C)(C)C2,-8,-19,-66*,13%,0,15
CC(NC(=O)C1CCCN(C(=O)c2ccc(Cl)cc2)C1)c1cccc(C(F)(F)F)c1 (stereo unspecified),-37*,-7,-21,-1%,.,12
Cc1oc(-c2cccc(Cl)c2)nc1CN1CCC(C(=O)NCc2ccco2)CC1,-4,-7,-24,3%,-8,12
Cc1cccc(NC(=S)N2CCC(N(C)CC3CCCO3)CC2)c1C (stereo unspecified),-6,-11,6,7%,-4,2
Cn1c(=O)c2c(ncn2CC(O)CNc2ccc(Br)cc2)n(C)c1=O (stereo unspecified),-32*,6,19,-8%,-3,5
O=C(NCCc1ccccc1)c1cc(S(=O)(=O)N2CCCC2)ccc1F,-7,3,6,-4%,3,4
CCCOc1ccc(CCc2n[nH]c(=S)n2Cc2ccccc2)cc1,-43*,0,-55*,8%,-3,4
Cc1ccc(-c2nnc(SCC(=O)N3CCCC3)o2)cc1,0,0,0,2%,-2,2
O=C(C1CCC(=O)N1Cc1ccccc1Cl)N1CCN(c2ccc(F)cc2)CC1 (stereo unspecified),-48*,5,7,-1%,-6,0
CC(=O)OCCNc1cc(Sc2nc3ccccc3[nH]2)c2nonc2c1[N+](=O)[O-],-21,-28,-79*,1%,-14,4
CCOC(=O)C1=C(COCCN)NC(C)=C(C(=O)OC)C1c1ccccc1Cl (stereo unspecified),36,-8,4,-4%,-4,48*
Cc1ccc(C(=O)c2ccccc2C(=O)OCC(=O)NCC2CCCO2)cc1 (stereo unspecified),6,6,11,10%,-6,1
CC1CCCN(C(=O)C2CCCN(S(=O)(=O)c3cccc4nsnc34)C2)C1 (stereo unspecified),-2,0,8,.,1,1
Cc1ccc(C)c(N2CCN(CCCNC(=O)Cn3c(=O)c4cccn4c4cccnc43)CC2)c1,10,-22,-98*,-1%,-1,4
COc1ccc(/C=C/c2nc(C)c(-c3ccccc3)c(=O)[nH]2)cc1OC,7,7,2,3%,-1,1
Cc1cc(C(=O)CSc2nc3ccccc3[nH]2)c(C)n1CC1CCCO1 (stereo unspecified),-33*,19,79,-5%,-8,14
SMILES,D1 antagonist,D3 ag,D3 antag,ERG Ets-DNA blk,D1 PAM,D1 ag
CCCCN1C(=O)C(CC(=O)NCCCCc2ccccc2)CC(C(=O)N2CCCCCC2)=C1C (stereo unspecified),.,-11,-52*,.,.,.
CCCCn1c(=O)cc(N2CCOCC2)[nH]c1=O,-46*,5,13,-3%,-7,3
COc1cccc(NC(=O)CN(Cc2ccccc2)S(=O)(=O)c2ccc3nc(C)sc3c2)c1,-45*,-8,.,6%,-7,21
COc1ccc(NC(=O)CNC(=O)Cc2cccc3ccccc23)cc1,.,5,6,-5%,.,.
CSc1nnc(NC(=O)c2nc(S(=O)(=O)Cc3ccccc3)ncc2Cl)s1,2,0,?,-10%,2,0
CCOc1ccccc1OCCN1CCC(Cc2ccccc2)CC1,-22,-38,-99*,4%,-16,28
COc1cccc(CNC(=O)c2ccc(Cl)c(S(=O)(=O)N3CCOCC3)c2)c1,-34*,2,1,17%,-11,2
Cc1nn(C)c(C)c1/C=C(/C(=O)C(C)(C)C)n1cncn1,18,-3,-13,2%,0,0
CCc1ccc(-c2nc(-c3cc4ccccc4oc3=O)sc2C)cc1,17,7,.,2%,-1,5
COC(=O)C1=CC(C(=O)c2cccs2)=NN(c2ccc(OC)cc2)C1C(=O)OC (stereo unspecified),-13,-8,-56*,-22%,-1,21
COc1ccccc1C(=O)NC(CCSC)C(=O)NCC(c1ccco1)N(C)C (stereo unspecified),-1,-6,-67*,11%,4,1
Cc1ccc(NC(=O)COC(=O)CCc2c(C)nc3ncnn3c2C)cc1C,.,1,7,16%,.,.
CCCN(CCC)S(=O)(=O)c1ccc(C(=O)NCc2ccc3c(c2)OCO3)cc1,9,2,16,8%,6,8
c1cncc(-c2nc(N3CCCCCC3)c3ccccc3n2)c1,0,0,-1,4%,-1,3
Cc1cn(-c2cc(C(=O)Nc3ccc(C)c(NC(=O)N4CCNC4=O)c3)cc(C(F)(F)F)c2)cn1,-7,4,15,2%,-1,1
Cc1cccc(C(=O)Oc2ccccc2C(=O)N2CCOCC2)c1,6,-16,-1,-5%,0,4
Cc1nn(Cc2ccccc2Cl)c(C)c1C(=O)N(C)CC(=O)Nc1cccc(F)c1,-6,1,-1,0%,-4,2
O=C(Nc1ccccc1)c1cc([N+](=O)[O-])ccc1N1CCCCC1,.,7,4,-5%,.,.
COc1ccc(OC)c(CC(=O)Nc2cc(S(=O)(=O)N3CCCCC3)ccc2C)c1,2,-2,0,0%,-5,-1
CN1CCN(C(=O)CCN2C(=O)/C(=C\c3ccc(Cl)cc3)SC2=S)CC1,-43*,-8,-12,8%,-3,16

# From PubChem
